# Test results taken from the supplement of paper PMC8728848.
# This is one part of a sample in which the strongest signals are shown more often than they occur.
# B1: Epa13 (Candida glabrata) (protein)
# chain: MGSSHHHHHHSSGLVPRGSHMASDSSENGYAHGCSPSIRAKLKPGLSMEIYSYALRPTDDHCWDSAYLDPMFPRTGYLTHKLLGKAEGIIGPLNFLAKNPACIPAVSTLPLAFHFPKPFTITNFTMLLYGYLSPKKTGKYTFKLLADDLLLMNFGADNAFDCCSHDATKDNIGEYVAYSVWPGVNKNVTVYLESGIYYPLRLFFNNRDAIAQLDFAYYFNDSPIRQTDFSGMFFSIPDSVKCPANI
# Legend:
# Experiment in all cases: glycan array binding signal (z-score within array); higher = stronger binding
# Conditions in all cases: glycan notation: IUPAC condensed, linker removed
# [1] = molecular target: Gal(b1-3)GlcNAc(b1-3)Gal(b1-4)GlcNAc
# How it was run: (§1)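 The Consortium for Functional Glycomics database supplied 3228 glycan arrays, of which those lacking an available protein sequence were dropped. The binding signal, a within-array Z-score, was averaged across arrays of the same protein sequence and across linkers. Negative scores can be read as non-binding.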
# [2] = molecular target: Gal(b1-3)GlcNAc(b1-6)Gal(b1-4)GlcNAc
# How it was run: as §1
# [3] = molecular target: Gal(b1-3)GlcNAc(b1-6)[Gal(b1-3)]GalNAc
# How it was run: as §1
# Gal(b1-4)Glc6S = molecular target: Gal(b1-4)Glc6S
# How it was run: as §1
# [4] = molecular target: Gal(b1-4)GlcNAc(a1-6)Gal(b1-4)GlcNAc
# How it was run: as §1
# [5] = molecular target: Gal(b1-4)GlcNAc(b1-2)[Gal(b1-4)GlcNAc(b1-6)]Man(a1-6)[GlcNAc(b1-4)][Gal(b1-4)GlcNAc(b1-2)[Gal(b1-4)GlcNAc(b1-4)]Man(a1-3)]Man(b1-4)GlcNAc(b1-4)[Fuc(a1-6)]GlcNAc
# How it was run: as §1
# [6] = molecular target: Gal(b1-4)GlcNAc(b1-3)Gal(b1-4)GlcNAc
# How it was run: as §1
# Gal4S6S(b1-4)GlcNAc = molecular target: Gal4S6S(b1-4)GlcNAc
# How it was run: as §1
# Gal6S(b1-4)GlcNAc = molecular target: Gal6S(b1-4)GlcNAc
# How it was run: as §1
# Gal6S(b1-4)GlcNAc6S = molecular target: Gal6S(b1-4)GlcNAc6S
# How it was run: as §1
# [7] = molecular target: GalNAc(b1-3)Gal(a1-4)Gal(b1-4)GlcNAc
# How it was run: as §1
# Glc(a1-4)Glc = molecular target: Glc(a1-4)Glc
# How it was run: as §1
# [8] = molecular target: GlcNAc(a1-4)Gal(b1-4)GlcNAc(b1-3)Gal(b1-4)GlcNAc
# How it was run: as §1
# [9] = molecular target: GlcNAc(a1-4)Gal(b1-4)GlcNAc(b1-3)Gal(b1-4)[Fuc(a1-3)]GlcNAc(b1-3)Gal(b1-4)[Fuc(a1-3)]GlcNAc
# How it was run: as §1
# [10] = molecular target: GlcNAc(b1-2)Man(a1-3)[GlcNAc(b1-4)][GlcNAc(b1-2)Man(a1-6)]Man(b1-4)GlcNAc(b1-4)[Fuc(a1-6)]GlcNAc
# How it was run: as §1
# [11] = molecular target: GlcNAc(b1-2)[GlcNAc(b1-4)]Man(a1-3)[GlcNAc(b1-2)Man(a1-6)]Man(b1-4)GlcNAc(b1-4)GlcNAc
# How it was run: as §1
# [12] = molecular target: GlcNAc(b1-2)[GlcNAc(b1-4)]Man(a1-3)[GlcNAc(b1-4)][GlcNAc(b1-2)Man(a1-6)]Man(b1-4)GlcNAc(b1-4)GlcNAc
# How it was run: as §1
# GlcNAc(b1-3)Gal = molecular target: GlcNAc(b1-3)Gal
# How it was run: as §1
# [13] = molecular target: GlcNAc(b1-3)Gal(b1-4)GlcNAc(b1-2)[GlcNAc(b1-3)Gal(b1-4)GlcNAc(b1-6)]Man(a1-6)[GlcNAc(b1-3)Gal(b1-4)GlcNAc(b1-2)Man(a1-3)]Man(b1-4)GlcNAc(b1-4)GlcNAc
# How it was run: as §1
# [14] = molecular target: Neu5Ac(a2-3)Gal(b1-4)GlcNAc(b1-2)Man(a1-3)[Neu5Ac(a2-6)Gal(b1-4)GlcNAc(b1-2)Man(a1-6)]Man(b1-4)GlcNAc(b1-4)GlcNAc
# How it was run: as §1
# [15] = molecular target: Neu5Ac(a2-3)Gal6S(b1-4)[Fuc(a1-3)]GlcNAc
# How it was run: as §1
# [16] = molecular target: Neu5Ac(a2-6)Gal(b1-4)GlcNAc(b1-2)Man(a1-3)[GlcNAc(b1-2)Man(a1-6)]Man(b1-4)GlcNAc(b1-4)GlcNAc
# How it was run: as §1
# [17] = molecular target: Neu5Ac(a2-6)Gal(b1-4)GlcNAc(b1-3)Gal(b1-4)GlcNAc
# How it was run: as §1
# [18] = molecular target: Neu5Ac(a2-6)Gal(b1-4)GlcNAc(b1-3)Gal(b1-4)GlcNAc(b1-3)GalNAc
# How it was run: as §1
# [19] = molecular target: Neu5Ac(a2-6)Gal(b1-4)GlcNAc(b1-6)[Gal(b1-3)]GalNAc
# How it was run: as §1
# [20] = molecular target: Neu5Ac(a2-8)Neu5Ac(a2-3)Gal(b1-4)GlcNAc
# How it was run: as §1
# Neu5Ac(b2-6)GalNAc = molecular target: Neu5Ac(b2-6)GalNAc
# How it was run: as §1
binder,measurement,setting,value
B1,glycan array binding signal (z-score),[1],-0.418
same,glycan array binding signal (z-score),[2],-0.113
same,glycan array binding signal (z-score),[3],-0.014
same,glycan array binding signal (z-score),Gal(b1-4)Glc6S,0.255
same,glycan array binding signal (z-score),[4],0.075
same,glycan array binding signal (z-score),[5],-0.476
same,glycan array binding signal (z-score),[6],-0.291
same,glycan array binding signal (z-score),Gal4S6S(b1-4)GlcNAc,-0.32
same,glycan array binding signal (z-score),Gal6S(b1-4)GlcNAc,0.111
same,glycan array binding signal (z-score),Gal6S(b1-4)GlcNAc6S,2.69
same,glycan array binding signal (z-score),[7],-0.05
same,glycan array binding signal (z-score),Glc(a1-4)Glc,-0.521
same,glycan array binding signal (z-score),[8],0.04
same,glycan array binding signal (z-score),[9],-0.218
same,glycan array binding signal (z-score),[10],0.145
same,glycan array binding signal (z-score),[11],-0.393
same,glycan array binding signal (z-score),[12],-0.299
same,glycan array binding signal (z-score),GlcNAc(b1-3)Gal,-0.445
same,glycan array binding signal (z-score),[13],0.485
same,glycan array binding signal (z-score),[14],-0.354
same,glycan array binding signal (z-score),[15],-0.54
same,glycan array binding signal (z-score),[16],-0.413
same,glycan array binding signal (z-score),[17],-0.07
same,glycan array binding signal (z-score),[18],-0.142
same,glycan array binding signal (z-score),[19],-0.381
same,glycan array binding signal (z-score),[20],-0.449
same,glycan array binding signal (z-score),Neu5Ac(b2-6)GalNAc,-0.624
